# High-throughput results deposited in PubChem by National Center for Advancing Translational Sciences (NCATS).
# Hits are enriched below; roughly 12% of the tested compounds scored in any of these assays.
# JMJD2A Tudor: qHTS Assay for Inhibitors of JMJD2A-Tudor Domain. 390,000 tested, 4.4% active. Potency, µM (series often up to 114 µM), for inactives: at the highest dose activity change, negative = inhibition, usual class: inhibitors. AlphaScreen JMJD2A-Tudor / H3K4me3 peptide binding. Lysine-specific demethylase 4A (Homo sapiens), O75164; note: % is set by controls: 0 for no effect and ±100 for the full control effect; nearly all actives have a fitted effect of over 50% in size
# HP1b binding inh: HTS for Inhibitors of HP1-beta Chromodomain Interactions with Methylated Histone Tails | AlphaScreen HP1-beta / biotin-H3K9me3 peptide binding | 390,000 tested, 0.56% active | Chromobox protein homolog 1 (Homo sapiens), P83916 | Potency, µM (top dose mostly 114 µM), without a hit: top-dose activity change, negative = inhibition, hits mostly inhibitors; note: nearly all actives have a fitted effect of over 70% in size
#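 Compound inhibition of the preformed complex between 50 nM HP1-beta and 50 nM biotinylated H3K9me3 peptide was read by AlphaScreen. Buffer was PBS pH 7.4 with 0.01% Tween-20. Incubations ran 30 min at room temperature, with 10 ug/mL donor/acceptor beads.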
# Sfp inh: qHTS Assay for Inhibitors of Bacillus subtilis Sfp phosphopantetheinyl transferase (PPTase); 4'-phosphopantetheinyl transferase ffp (Bacillus subtilis), Q9F4F7; Biochemical Sfp PPTase activity, qHTS; Potency, µM, for the others: largest response in the series, negative = inhibition, usual class: inhibitors; 310,000 tested, 3.5% active; AID 1490, 2009;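 note: the enzyme is Sfp with the accession as filed and its product quenches rhodamine fluorescence; 0% = enzyme reaction without inhibitor and -100% = no enzyme wells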
#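 Fluorescence-quenching assay with 15 nM Sfp, 5 uM rhodamine-CoA and 12.5 uM BHQ-2-labelled ybbR peptide in pH 7.6 Hepes/MgCl2 buffer. Enzyme was pre-incubated with compound for 15 min at room temperature. Rate was taken from the 30-min fluorescence change (525/598 nm).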
# TDP1 inh: qHTS Assay for Inhibitors of Tyrosyl-DNA Phosphodiesterase (TDP1); Tyrosyl-DNA phosphodiesterase 1 (Homo sapiens), Q9NUW8; recombinant TDP1, AlphaScreen DNA substrate cleavage; Potency, µM (top dose mostly 130 µM), inactives show at the highest dose activity change, negative = inhibition, usual class: inhibitors; 350,000 tested, 0.28% active; AID 485290, 2010; note: % is set by controls: 0 for no effect and ±100 for the full control effect; nearly all actives have a fitted effect of over 40% in size
#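 AlphaScreen read-out: signal falls as enzyme removes the 3' tyrosine-FITC from a 5'-biotinylated DNA oligo (15 nM, 5 min, RT). Enzyme was E. coli-made recombinant Tdp1 at 1 nM, exposed to compound for 15 min beforehand; beads 10 ug/ml, 10 min.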
# G9a block: qHTS Assay for Inhibitors of Histone Lysine Methyltransferase G9a. Histone-lysine N-methyltransferase EHMT2 (Homo sapiens), Q96KQ7. G9a H3K9 monomethylation, AlphaScreen, 2 h. Potency, µM (doses to about 102 µM), for inactives: top-dose activity, negative = inhibition, usual class: inhibitors. 350,000 tested, 8.8% active; note: % is set by controls: 0 for no effect and ±100 for the full control effect; nearly all actives have a fitted effect of over 75% in size
#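 Step 1: enzyme (final 20 nM) with compound, 15 min RT. Step 2: substrate peptide 500 nM and SAM 20 uM, 2 h RT. Step 3: anti-H3K9me1 antibody and AlphaScreen beads, 10 min, then plate read.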
# BAZ2B inh: qHTS Assay for Inhibitors of BAZ2B | AID 504333, 2011 | AlphaScreen BAZ2B-H3K14Ac peptide displacement | 360,000 tested, 4.4% active | Bromodomain adjacent to zinc finger domain protein 2B (Homo sapiens), Q9UIF8 | Potency, µM (doses to about 114 µM), for the others: top-dose activity change, negative = inhibition, usual class: inhibitors; note: % is set by controls: 0 for no effect and ±100 for the full control effect; nearly all actives have a fitted effect of over 60% in size
#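 In this displacement format the biotinylated H3(5-23) peptide acetylated at Lys14 serves as ligand at 50 nM, with BAZ2B at 50 nM in PBS pH 7.4 containing 0.01% Tween-20. Donor and acceptor beads are 10 ug/mL final.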
# Numbers without * were called inactive; ? = inconclusive; / = not tested or not shown; ! = not confirmed by another sample; [ ] = dose if it differs, or a comment. Calls come from the whole dose curve; as a rule, active = well fitted curve in the direction sought with a large enough effect; inconclusive = small, poorly fitted or top-dose-only effect, or another doubt; inactive = no such curve, though single readings can be large; an effect the other way counts as inactive or inconclusive. Potency is the fitted concentration of half-maximal effect.
SMILES,JMJD2A Tudor,HP1b binding inh,Sfp inh,TDP1 inh,G9a block,BAZ2B inh
Cc1ccc(C(=O)Nc2ccc(Oc3ccc(C(=O)O)c(C(=O)O)c3)cc2)cc1C,79.4µM*,29.5%,3.1%,?,?,-12.6%
O=C(Cn1cncn1)N/N=C/c1ccccc1O,56.2µM*,44.9%,18.4%,6.5%,/,79.4µM*
O=C(CN1C(=O)NC2(CCCC2)C1=O)NCc1ccccc1,-15.3%,28.4%,/,-2.7%,/,/
O=C(CN(Cc1ccco1)C(=O)c1ccc(N2CCCC2=O)cc1)Nc1ccccc1C(F)(F)F,-12.4%,13.3%,/,/,-4.6%[59 µM],-2.3%
O=C(O)CN1CCN(Cc2ccc(F)cc2Cl)C1=O,-11.5%,22.9%,6.9%,2.9%,25.1µM*,-31.4%
COc1cccc(/C=C2\SC(=S)N(NC(=O)c3ccncc3)C2=O)c1,-25.3%,8.1%,20.7%,-5.6%,-35.9%,-17.1%
O=C(O)c1ccccc1NC(=O)C(c1ccccc1)c1ccccc1,-1.4%,15.6%,/,/,/,/
CCN(CCNC(=O)C1CCN(c2nnc(-n3cccc3)s2)CC1)c1ccccc1,-29.7%,11.2%,11.3%,8.7%,15.8µM*,-33.5%
Cc1ccc2nc(N3C(=O)C(O)=C(C(=O)c4ccc(C)o4)C3c3ccc(O)cc3)sc2c1 (configuration not stated),-46.1%,-9.5%,/,4.9%,?,?
CCOC(=O)N1CCN(C(=O)CCn2c(=S)[nH]c3ccsc3c2=O)CC1,?,26.0%,56.2µM*,-3.4%,44.7µM*,?
O=C(O)CC1=C(O)C(=O)N(c2ccccc2)C1c1ccccc1 (configuration not stated),-19.6%,40.1%,-26.5%,/,12.6µM*,9.3%
CCc1cccc(NC(=O)CN(C)S(=O)(=O)c2cccc3cccnc23)c1,5.2%,35.1%,-1.9%,-3.9%,28.1%,-7.3%
O=C(Nc1cc([N+](=O)[O-])ccc1O)c1cccc([N+](=O)[O-])c1,-19.9%,43.7%,1.2%,/,-64.3%,-36.4%
O=C(NCc1n[nH]c(=S)n1-c1cccc(Cl)c1)c1ccc(S(=O)(=O)N2CCCCC2)cc1,-30.7%,21.1%,-11.8%,5.6%,3.16µM*,16.5%
COc1cc(/C=C2\SC(=S)N(Nc3ccccc3)C2=O)ccc1O,44.7µM*,50.1µM*,?,0.0%,?,39.8µM*
CSCC[C@H](N)C(=O)N[C@@H](CCC(=O)O)C(=O)N[C@H](C(=O)NCC(=O)N[C@@H](Cc1c[nH]c2ccccc12)C(=O)N[C@@H](Cc1ccc(O)cc1)C(=O)N[C@@H](CCCNC(=N)N)C(=O)N[C@@H](CO)C(=O)N1CCC[C@H]1C(=O)N[C@@H](Cc1ccccc1)C(=O)N[C@@H](CO)C(=O)N[C@@H](CCCNC(=N)N)C(=O)N[C@H](C(=O)N[C@H](C(=O)N[C@@H](Cc1cnc[nH]1)C(=O)N[C@@H](CC(C)C)C(=O)N[C@@H](Cc1ccc(O)cc1)C(=O)N[C@@H](CCCNC(=N)N)C(=O)N[C@@H](CC(N)=O)C(=O)NCC(=O)N[C@@H](CCCCN)C(=O)O)C(C)C)C(C)C)C(C)C,/,/,12.9%,17.4%,/,/
COc1ccccc1CNC(=O)CCNC(=O)Cn1cnc2ccccc2c1=O,1.3%,41.2%,0.4%,2.9%,-1.1%[2.33 µM],6.8%
C#CCOCCOCCOCCNc1nc(N2CCN(C(=O)[C@H](Cc3cc4ccccc4[nH]3)n3cc([C@@H](N)C(C)CC)nn3)CC2)nc(N2CCN(C(=O)[C@H](CCCCN)n3cc([C@@H](N)CO)nn3)CC2)n1 (some centres not stated),/,/,1.2%,5.1%,14.0%[12.7 µM],25.1µM*
Cc1ccc(C)c(NC(=S)NNC(=O)c2cc3c(s2)CCC(C)C3)c1 (configuration not stated),-32.3%,-19.3%,29.0%,8.2%,35.5µM*,-6.1%
COc1ccc(NC(=O)CSc2cn(CC(=O)N3CCOCC3)c3ccccc23)cc1OC,4.0%,55.2%,/,-2.6%,-23.3%[59 µM],-1.4%
COc1ccc(CCNCc2c(C(=O)O)c(C)n(Cc3ccccc3C)c2C)c(OC)c1,-11.7%,19.6%,/,2.5%,-2.9%[59 µM],-9.5%
CCN1C/C(=C/c2ccc(N3CCOCC3)cc2)C(=O)/C(=C/c2ccc(N3CCOCC3)cc2)C1,-29.7%,-8.2%,?,5.5%,39.8µM*,?
O=C1OC[C@@H]2CCCN2C(=O)[C@@H](CC(=O)N(CCO)Cc2ccccc2)C/C=C\C[C@H]1Cc1ccc(F)cc1,-17.2%,36.9%,/,0.7%,/,/
CC(C)(C)c1ccc(C(=O)NCC(=O)N2CCC3(CC2)NCCc2[nH]cnc23)cc1,-22.8%,19.1%,3.8%,2.6%,20.7%[59 µM],-15.2%
Cn1c(/C=C/c2cccc([N+](=O)[O-])c2)c([N+](=O)[O-])c(=O)n(C)c1=O,-19.7%,17.4%,3.3%,/,-8.9%,2.9%
SMILES,JMJD2A Tudor,HP1b binding inh,Sfp inh,TDP1 inh,G9a block,BAZ2B inh
C=CCNC(=O)C(=O)Nc1ccc2c(c1)N(S(=O)(=O)c1cccs1)CCC2,-14.5%,11.5%,/,-1.5%,-6.3%,-9.7%
COc1cc(C2CC(=O)Oc3c(C(CCN4CCN(c5ccccc5)CC4)c4ccc(N(C)C)cc4)c(OC)cc(OC)c32)cc(OC)c1OC (configuration not stated),8.91µM*,?,18.8%,24.4%,?,7.94µM*
COc1ccc(F)cc1S(=O)(=O)N1CCC2(CC1)OCCN2S(=O)(=O)c1cccs1,-9.0%,36.4%,/,/,4.4%[0.501 µM],9.7%
CCSc1nnc(NC(=O)CCC2CCCCC2)s1,-13.0%,38.7%,/,/,/,/
O=C(Cc1ccccc1)N[C@@H](Cc1ccc(O)cc1)C(=O)O,/,/,13.4%,2.4%,48.4%[59 µM],3.8%
CC1CCCC/C1=N\NC(=S)Nc1cccnc1 (configuration not stated),?,?,20µM*,4.6%,3.16µM*,?
CC1Cc2cc(/C(O)=C3/C(=O)C(=O)N(CCN4CCOCC4)C3c3cccc(Cl)c3)ccc2O1 (configuration not stated),-23.6%,11.7%,6.8%,-7.4%,-0.1%[12.7 µM],-30.0%
COc1cc(/C=N/Nc2nc(C)cc(=O)[nH]2)cc(OC)c1O,-17.8%,34.1%,?,/,28.2µM*,-2.5%
CC1Cc2ccccc2C(CCc2ccccc2)=N1 (configuration not stated),0.0%,75.3%,5.6%,/,-11.9%[2.33 µM],-0.3%
CC(C)C[C@H](NC(=O)c1nc[nH]c1C(=O)NC1CCNCC1)C(=O)OC(C)(C)C,?,20.9%,/,0.9%,?,79.4µM*
Cc1nc2cc3nc(C)sc3cc2s1,-29.7%,?,39.8µM*,3.9%,7.08µM*,-7.4%
CCn1c(O)c(N=NC(=O)CNC(=O)/C=C/c2ccco2)c2ccccc21,-23.0%,17.1%,?,2.1%,56.2µM*,-5.5%
CC(C)NC(=O)c1ccc(NC(=O)CC2SC(N3CCCC3)=NC2=O)cc1 (configuration not stated),-7.1%,25.7%,/,-0.4%,-7.5%[2.33 µM],4.8%
COc1ccc(C(=O)Nc2nc(-c3ccc(Br)cc3)ns2)cc1,11.3%,54.0%,/,3.6%,8.7%[59 µM],5.2%
CC(=O)c1ccc(NC(=O)c2nc(-c3ccccc3)n(-c3ccc(C)cc3)n2)cc1,-18.5%,13.8%,/,8.6%,?,-2.3%
Cc1ccc(-n2c(CNc3cccc(Cl)c3)n[nH]c2=S)cc1,-20.9%,2.2%,-14.8%,5.0%,4.47µM*,-19.1%
